Laboratory results as given in PubChem BioAssay (EPA / NIEHS).
Records with an inconclusive call do not appear. The source made the active and inactive calls. The calls were made as follows, unless noted: active = hit-call score of the fitted dose curve at least 0.9, where 1 is the maximum; inconclusive = response in the unintended direction; inactive = score below 0.9.

Tests used:
[1] = ATG_TAL_CIS: Attagene CIS-FACTORIAL HepG2 Assay for human TAL Basal Promoter (AID 2282966; active = hit-call score of the fitted dose curve at least 0.9, where 1 is the maximum; inactive = score below 0.9;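 also: background control endpoint measuring basal TAL promoter reporter mRNA not a specific factor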); conditions: HepG2 Attagene cis-factorial TAL promoter reporter; actives raise or lower the signal
Outline: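 HepG2 cells were transiently transfected with promoter-driven multiplexed reporter units and dosed for 24 h. Reporter mRNA was measured by RT-PCR with capillary electrophoresis fluorescence; bidirectional fits used DMSO as baseline, serving as a background control.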

[2] = ATG_VDRE_CIS: Attagene CIS-FACTORIAL HepG2 Assay for human Vitamin D Receptor Element (VDRE) (AID 2282968; active = hit-call score of the fitted dose curve at least 0.9, where 1 is the maximum; inactive = score below 0.9); conditions: HepG2 VDRE cis-reporter transcription, actives raise or lower the signal
Outline: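 HepG2 cells transiently transfected with cis-element reporter units, dosed 24 h; reporter mRNA measured by RT-PCR, 6-FAM labeling, HpaI digestion and capillary electrophoresis. Activity fitted bidirectionally against DMSO baseline.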

[3] = target: Nuclear receptor subfamily 1 group I member 3 (Homo sapiens) (UniProt Q14994); experiment: ATG_CAR_TRANS: Attagene TRANS-FACTORIAL HepG2 Assay for human Constitutive Androstane Receptor (CAR) (AID 2282969); conditions: HepG2 Attagene TRANS-FACTORIAL CAR reporter;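 also: activators raise reporter mRNA above DMSO so AC50 marks induction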
Outline: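 HepG2 cells transiently transfected with multiplexed GAL4-UAS reporter units expressing chimeric NR-Gal4 proteins; compound exposure 24 h. Reporter mRNA measured by RT-PCR, 6-FAM labelling, HpaI digestion and capillary electrophoresis; gain-of-signal fitted against DMSO baseline.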

[4] = target: Estrogen receptor (Homo sapiens) (UniProt P03372); experiment: ATG_ERa_TRANS: Attagene TRANS-FACTORIAL HepG2 Assay for human Estrogen Receptor alpha (ERa) (AID 2282970); conditions: HepG2 Attagene TRANS ERa GAL4 reporter, mRNA
Outline: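 HepG2 cells transiently transfected with multiplexed GAL4-UAS reporter units; ERa activity read via exogenous chimeric NR-Gal4 protein. After 24 hour compound exposure, reporter mRNA measured by RT-PCR with 6-FAM labelling and capillary electrophoresis; gain-of-signal fitted relative to DMSO.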

[5] = target: X-box-binding protein 1 (Homo sapiens) (UniProt P17861); experiment: ATG_Xbp1_CIS: Attagene CIS-FACTORIAL HepG2 Assay for human X-box Binding Protein 1 (XBP1) (AID 2282972; active = hit-call score of the fitted dose curve at least 0.9, where 1 is the maximum; inactive = score below 0.9); conditions: HepG2 XBP1 cis-element reporter, Attagene multiplex; actives raise or lower the signal
Outline: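 HepG2, transient MRTU transfection (cis-promoter driven), 24 h compound exposure. Total RNA → oligo(dT) RT → PCR → 6-FAM labeling → HpaI cut → CE. Bidirectional fit vs DMSO.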

[6] = ATG_GAL4_TRANS: Attagene TRANS-FACTORIAL HepG2 Assay for GAL4 (Internal Marker) (AID 2282976); conditions: HepG2 Attagene TRANS GAL4 internal marker reporter
Outline: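 HepG2 cells transiently transfected with multiplexed GAL4-UAS reporter constructs were dosed for 24 h. Reporter mRNA was measured by RT-PCR, 6-FAM primer extension, HpaI digestion and capillary electrophoresis, and gain of signal was fitted relative to DMSO.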

[7] = target: Glucocorticoid receptor (Homo sapiens) (UniProt P04150); experiment: ATG_GR_TRANS: Attagene TRANS-FACTORIAL HepG2 Assay for human Glucocorticoid Receptor (GR) (AID 2282978); conditions: HepG2 Attagene TRANS GR reporter, mRNA transcription;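 also: activators score as hits since higher reporter transcript over DMSO is fitted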
Outline: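 Exogenous NR-GAL4 fusion activity was assessed through induced GAL4-UAS reporter transcripts in transfected human HepG2 cells, quantified after 24 h by RT-PCR and fluorescent capillary electrophoresis with DMSO as baseline.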

[8] = target: Oxysterols receptor LXR-alpha (Homo sapiens) (UniProt Q13133); experiment: ATG_LXRa_TRANS: Attagene TRANS-FACTORIAL HepG2 Assay for human Liver X Receptor alpha (LXRa) (AID 2282980); conditions: HepG2 Attagene TRANS reporter, LXRa transactivation
Outline: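 HepG2 cells were transiently transfected with multiplexed reporter units driven by chimeric LXRa–GAL4 fusion proteins, then dosed for 24 h. Reporter mRNA was quantified by RT-PCR, fluorescent labelling and capillary electrophoresis; gain of signal fitted against DMSO baseline.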

[9] = target: Oxysterols receptor LXR-beta (Homo sapiens) (UniProt P55055); experiment: ATG_LXRb_TRANS: Attagene TRANS-FACTORIAL HepG2 Assay for human Liver X Receptor beta (LXRb) (AID 2282981); conditions: HepG2 Attagene TRANS GAL4-LXRb reporter, mRNA
Outline: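 HepG2 cells transiently transfected with multiple reporter transcription units carrying chimeric NR-Gal4 proteins acting on GAL4-UAS reporters; compound exposure 24 h. Reporter mRNA quantified by RT-PCR, 6-FAM labelling, HpaI digestion and capillary electrophoresis; gain of signal versus DMSO.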

[10] = ATG_M_06_TRANS: Attagene TRANS-FACTORIAL HepG2 Assay for M06 Transcription Factor (Internal Marker) (AID 2282983); conditions: HepG2 Attagene TRANS M06 internal marker reporter;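 also: reporter transcript level by RT-PCR then capillary electrophoresis fluorescence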
Outline: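 HepG2 cells transiently transfected with multiplexed GAL4-UAS reporter transcription units; after 24 h compound exposure, reporter mRNA measured by RT-PCR, FAM-labelled primer extension, HpaI digestion and capillary electrophoresis. Gain-of-signal fitted versus DMSO baseline; background control readout.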

[11] = target: Transcriptional activator Myb (Homo sapiens) (UniProt P10242); experiment: ATG_Myb_CIS: Attagene CIS-FACTORIAL HepG2 Assay for human Myeloblastosis (Myb) Proto-Oncogene Transcription Factor (AID 2282986; active = hit-call score of the fitted dose curve at least 0.9, where 1 is the maximum; inactive = score below 0.9); conditions: HepG2 Attagene CIS-FACTORIAL Myb reporter transcription; actives raise or lower the signal
Outline: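 In this HepG2 transient-transfection format, cis-regulated reporter mRNA is quantified 24 h post-dosing by RT-PCR with capillary electrophoresis, fitted bidirectionally to DMSO baseline.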

[12] = target: Nuclear respiratory factor 1 (Homo sapiens) (UniProt Q16656); experiment: ATG_NRF1_CIS: Attagene CIS-FACTORIAL HepG2 Assay for human Nuclear Respiratory Factor 1 (NRF1) Orphan Gene (AID 2282987; active = hit-call score of the fitted dose curve at least 0.9, where 1 is the maximum; inactive = score below 0.9); conditions: HepG2 NRF1 cis-element reporter, Attagene multiplex; actives raise or lower the signal
Outline: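 Using DMSO as baseline, gain- or loss-of-signal was fitted for reporter mRNA levels in HepG2 cells transiently transfected with cis-regulated reporter units. Samples were taken 24 h after dosing and read by RT-PCR with capillary electrophoresis.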

[13] = ATG_M_19_TRANS: Attagene TRANS-FACTORIAL HepG2 Assay for M19 Transcription Factor (Internal Marker) (AID 2282974); conditions: HepG2 Attagene TRANS-FACTORIAL M19 internal marker reporter
Outline: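 Using RT-PCR and capillary electrophoresis, reporter mRNA from transiently transfected human HepG2 cells was quantified following 24 h exposure; activity was fitted in the positive direction against DMSO.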

[14] = ATG_M_32_TRANS: Attagene TRANS-FACTORIAL HepG2 Assay for M32 Transcription Factor (Internal Marker) (AID 2282984); conditions: HepG2 Attagene TRANS M32 internal marker reporter
Outline: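 HepG2 cells transiently transfected with multiple GAL4-UAS reporter transcription units, dosed for 24 hours; reporter mRNA quantified by RT-PCR, 6-FAM primer extension, HpaI digestion and capillary electrophoresis. Gain-of-signal fitted versus DMSO baseline; internal background-control marker.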

[15] = target: Estrogen-related receptor gamma (Homo sapiens) (UniProt P62508); experiment: ATG_ERRg_TRANS: Attagene TRANS-FACTORIAL HepG2 Assay for human Estrogen-Related Receptor gamma (ERRg) (AID 2282977); conditions: HepG2 Attagene TRANS reporter, ERRg transactivation;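 also: hits increase reporter signal over DMSO so potencies reflect activators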
Outline: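 Transient HepG2 transfectants, 24 h compound exposure, GAL4-UAS reporter mRNA by RT-PCR/6-FAM labelling/capillary electrophoresis; positive direction vs DMSO.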

[16] = target: Hepatocyte nuclear factor 4-alpha (Homo sapiens) (UniProt P41235); experiment: ATG_HNF4a_TRANS: Attagene TRANS-FACTORIAL HepG2 Assay for human Hepatocyte Nuclear Factor 4 alpha (HNF4a) (AID 2282982); conditions: HepG2 HNF4a transactivation reporter, mRNA readout
Outline: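 HepG2 cells transiently transfected with multiplexed GAL4-UAS reporter units responsive to chimeric NR-GAL4 proteins; compound exposure 24 h. Reporter mRNA quantified by RT-PCR, 6-FAM labelling, HpaI digestion and capillary electrophoresis; gain of signal versus DMSO baseline.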

[17] = target: Bile acid receptor (Homo sapiens) (UniProt Q96RI1); experiment: ATG_FXR_TRANS: Attagene TRANS-FACTORIAL HepG2 Assay for Farnesoid X Receptor (FXR) (AID 2282979); conditions: HepG2 Attagene TRANS FXR-GAL4 reporter transcription;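 also: hits raise reporter mRNA above DMSO so AC50 marks FXR activation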
Outline: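 HepG2 cells transiently transfected with reporter constructs in which a chimeric FXR-GAL4 protein drives a GAL4-UAS reporter; 24 h compound exposure. Reporter mRNA measured by RT-PCR, FAM labelling, HpaI digestion and capillary electrophoresis; gain-of-signal versus DMSO.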

[18] = target: Nuclear receptor subfamily 4 group A member 2 (Homo sapiens) (UniProt P43354); experiment: ATG_NURR1_TRANS: Attagene TRANS-FACTORIAL HepG2 Assay for human Nuclear Receptor Related Protein 1 (NURR1) (AID 2282985); conditions: HepG2 Attagene TRANS reporter, mRNA readout
Outline: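 HepG2 cells transiently transfected with GAL4-UAS reporter units and chimeric NR-Gal4 constructs; chemical exposure 24 h. Reporter mRNA quantified by RT-PCR, fluorescent labelling and capillary electrophoresis; gain of signal fitted relative to DMSO baseline.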

Measured: outcome

Chain of Transcriptional activator Myb (Homo sapiens) (P10242 whole entry, looked up): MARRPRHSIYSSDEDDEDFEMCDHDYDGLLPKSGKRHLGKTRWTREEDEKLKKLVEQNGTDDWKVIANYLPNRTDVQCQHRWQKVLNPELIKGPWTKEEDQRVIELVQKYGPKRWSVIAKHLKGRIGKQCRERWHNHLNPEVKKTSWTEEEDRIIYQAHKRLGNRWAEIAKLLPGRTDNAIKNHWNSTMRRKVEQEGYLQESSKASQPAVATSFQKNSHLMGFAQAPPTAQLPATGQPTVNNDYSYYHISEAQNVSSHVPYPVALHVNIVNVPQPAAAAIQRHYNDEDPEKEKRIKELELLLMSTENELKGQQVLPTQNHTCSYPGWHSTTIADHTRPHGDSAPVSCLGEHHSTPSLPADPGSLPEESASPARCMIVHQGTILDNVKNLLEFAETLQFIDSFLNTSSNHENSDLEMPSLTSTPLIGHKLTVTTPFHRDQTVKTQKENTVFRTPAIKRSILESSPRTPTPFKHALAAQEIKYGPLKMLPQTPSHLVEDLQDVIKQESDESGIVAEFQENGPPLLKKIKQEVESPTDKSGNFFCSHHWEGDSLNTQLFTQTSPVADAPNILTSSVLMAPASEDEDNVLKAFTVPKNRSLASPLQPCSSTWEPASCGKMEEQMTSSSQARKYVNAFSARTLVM
Chain of Glucocorticoid receptor (Homo sapiens) (P04150 whole entry, looked up, the tested form may be a part): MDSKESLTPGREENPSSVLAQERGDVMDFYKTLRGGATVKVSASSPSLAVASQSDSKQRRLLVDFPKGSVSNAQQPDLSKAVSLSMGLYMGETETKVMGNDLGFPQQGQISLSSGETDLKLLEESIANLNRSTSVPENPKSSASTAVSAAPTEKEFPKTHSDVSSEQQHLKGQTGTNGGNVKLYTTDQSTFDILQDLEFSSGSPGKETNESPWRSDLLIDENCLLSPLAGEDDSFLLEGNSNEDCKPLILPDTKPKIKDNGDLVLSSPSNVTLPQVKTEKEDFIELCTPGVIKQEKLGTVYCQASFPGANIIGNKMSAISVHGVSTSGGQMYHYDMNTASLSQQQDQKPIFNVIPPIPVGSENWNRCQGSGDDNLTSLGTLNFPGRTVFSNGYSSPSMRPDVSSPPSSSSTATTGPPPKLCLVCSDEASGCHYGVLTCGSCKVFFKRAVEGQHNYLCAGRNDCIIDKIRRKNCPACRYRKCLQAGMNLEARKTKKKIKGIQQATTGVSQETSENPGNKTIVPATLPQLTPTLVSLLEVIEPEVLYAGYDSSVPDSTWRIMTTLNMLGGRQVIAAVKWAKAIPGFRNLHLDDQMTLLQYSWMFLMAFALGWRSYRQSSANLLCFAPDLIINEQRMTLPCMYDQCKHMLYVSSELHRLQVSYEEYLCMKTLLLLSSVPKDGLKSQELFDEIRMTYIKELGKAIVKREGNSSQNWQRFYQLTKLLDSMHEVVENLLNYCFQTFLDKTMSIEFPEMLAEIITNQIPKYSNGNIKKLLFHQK
Chain of Nuclear receptor subfamily 1 group I member 3 (Homo sapiens) (Q14994 whole entry, looked up, the tested form may be a part): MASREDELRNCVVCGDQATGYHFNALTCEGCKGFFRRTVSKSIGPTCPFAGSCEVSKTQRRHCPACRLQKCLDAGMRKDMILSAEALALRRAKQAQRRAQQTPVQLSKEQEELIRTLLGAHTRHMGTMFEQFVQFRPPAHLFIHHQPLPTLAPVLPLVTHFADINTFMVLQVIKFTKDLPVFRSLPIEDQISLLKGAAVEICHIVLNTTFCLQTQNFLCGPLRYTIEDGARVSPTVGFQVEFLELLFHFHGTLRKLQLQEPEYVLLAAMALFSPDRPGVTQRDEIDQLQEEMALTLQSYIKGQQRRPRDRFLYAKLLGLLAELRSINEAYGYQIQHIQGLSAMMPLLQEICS
Chain of Oxysterols receptor LXR-beta (Homo sapiens) (P55055 whole entry, looked up, the tested form may be a part): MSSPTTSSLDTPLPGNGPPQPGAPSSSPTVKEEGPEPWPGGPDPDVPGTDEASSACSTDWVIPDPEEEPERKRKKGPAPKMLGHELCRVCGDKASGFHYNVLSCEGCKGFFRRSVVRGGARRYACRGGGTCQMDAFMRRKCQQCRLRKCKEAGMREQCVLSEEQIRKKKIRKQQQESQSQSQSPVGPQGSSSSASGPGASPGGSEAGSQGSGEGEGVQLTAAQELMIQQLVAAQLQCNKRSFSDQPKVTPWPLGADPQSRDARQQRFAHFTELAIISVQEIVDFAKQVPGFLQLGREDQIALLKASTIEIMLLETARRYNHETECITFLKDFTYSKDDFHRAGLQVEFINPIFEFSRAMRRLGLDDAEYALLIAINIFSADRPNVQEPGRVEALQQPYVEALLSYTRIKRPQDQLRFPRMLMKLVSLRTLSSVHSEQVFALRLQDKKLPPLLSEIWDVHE
Chain of Estrogen receptor (Homo sapiens) (P03372 whole entry, looked up, the tested form may be a part): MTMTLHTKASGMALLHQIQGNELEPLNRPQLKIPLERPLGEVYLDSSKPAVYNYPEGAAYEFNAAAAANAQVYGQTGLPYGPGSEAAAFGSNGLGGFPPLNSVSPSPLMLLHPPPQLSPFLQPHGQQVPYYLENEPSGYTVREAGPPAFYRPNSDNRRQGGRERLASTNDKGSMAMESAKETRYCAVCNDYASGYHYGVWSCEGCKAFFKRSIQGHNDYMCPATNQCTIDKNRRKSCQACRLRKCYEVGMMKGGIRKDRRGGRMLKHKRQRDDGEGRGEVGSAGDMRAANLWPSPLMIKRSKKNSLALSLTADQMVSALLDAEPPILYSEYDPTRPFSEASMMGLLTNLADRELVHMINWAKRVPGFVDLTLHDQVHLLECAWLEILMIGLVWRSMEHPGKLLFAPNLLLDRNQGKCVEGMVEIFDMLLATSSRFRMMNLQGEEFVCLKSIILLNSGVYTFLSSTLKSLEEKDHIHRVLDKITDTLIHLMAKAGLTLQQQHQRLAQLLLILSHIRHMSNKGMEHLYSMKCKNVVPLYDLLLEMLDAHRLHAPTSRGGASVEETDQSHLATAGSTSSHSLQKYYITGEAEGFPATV
Chain of X-box-binding protein 1 (Homo sapiens) (P17861 whole entry, looked up): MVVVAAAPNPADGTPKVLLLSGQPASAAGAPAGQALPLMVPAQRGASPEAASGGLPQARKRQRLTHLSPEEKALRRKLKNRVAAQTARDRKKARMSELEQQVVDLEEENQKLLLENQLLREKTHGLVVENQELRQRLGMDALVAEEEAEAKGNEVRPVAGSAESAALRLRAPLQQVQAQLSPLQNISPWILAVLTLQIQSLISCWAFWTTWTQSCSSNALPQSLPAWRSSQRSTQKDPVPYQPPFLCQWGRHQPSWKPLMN
Chain of Nuclear respiratory factor 1 (Homo sapiens) (Q16656 whole entry, looked up): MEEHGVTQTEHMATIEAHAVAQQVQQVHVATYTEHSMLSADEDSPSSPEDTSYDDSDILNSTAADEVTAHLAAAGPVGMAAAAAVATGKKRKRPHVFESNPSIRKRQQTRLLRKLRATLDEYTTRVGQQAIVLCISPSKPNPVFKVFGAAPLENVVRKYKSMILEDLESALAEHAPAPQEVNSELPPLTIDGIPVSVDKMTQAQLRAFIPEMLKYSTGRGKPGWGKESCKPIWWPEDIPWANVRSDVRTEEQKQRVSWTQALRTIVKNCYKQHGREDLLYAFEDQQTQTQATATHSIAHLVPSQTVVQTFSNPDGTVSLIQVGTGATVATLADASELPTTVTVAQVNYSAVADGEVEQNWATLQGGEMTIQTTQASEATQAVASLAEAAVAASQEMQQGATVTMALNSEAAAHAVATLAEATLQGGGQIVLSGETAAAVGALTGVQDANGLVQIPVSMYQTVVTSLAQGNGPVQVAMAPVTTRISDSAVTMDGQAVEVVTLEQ
Chain of Bile acid receptor (Homo sapiens) (Q96RI1 whole entry, looked up, the tested form may be a part): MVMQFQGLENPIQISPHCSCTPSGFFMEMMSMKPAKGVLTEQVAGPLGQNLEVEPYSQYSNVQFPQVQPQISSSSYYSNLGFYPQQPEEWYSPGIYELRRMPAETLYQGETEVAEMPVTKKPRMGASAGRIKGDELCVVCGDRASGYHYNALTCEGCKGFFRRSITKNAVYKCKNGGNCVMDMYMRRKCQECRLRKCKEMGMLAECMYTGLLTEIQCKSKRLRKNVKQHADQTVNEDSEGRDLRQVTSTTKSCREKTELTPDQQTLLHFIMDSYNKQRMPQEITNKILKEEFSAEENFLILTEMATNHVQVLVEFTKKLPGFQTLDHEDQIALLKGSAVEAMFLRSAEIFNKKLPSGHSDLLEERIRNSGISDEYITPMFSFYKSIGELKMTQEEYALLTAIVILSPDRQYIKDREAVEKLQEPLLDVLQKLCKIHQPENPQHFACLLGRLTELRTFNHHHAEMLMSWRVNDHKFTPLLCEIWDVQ
Chain of Hepatocyte nuclear factor 4-alpha (Homo sapiens) (P41235 whole entry, looked up, the tested form may be a part): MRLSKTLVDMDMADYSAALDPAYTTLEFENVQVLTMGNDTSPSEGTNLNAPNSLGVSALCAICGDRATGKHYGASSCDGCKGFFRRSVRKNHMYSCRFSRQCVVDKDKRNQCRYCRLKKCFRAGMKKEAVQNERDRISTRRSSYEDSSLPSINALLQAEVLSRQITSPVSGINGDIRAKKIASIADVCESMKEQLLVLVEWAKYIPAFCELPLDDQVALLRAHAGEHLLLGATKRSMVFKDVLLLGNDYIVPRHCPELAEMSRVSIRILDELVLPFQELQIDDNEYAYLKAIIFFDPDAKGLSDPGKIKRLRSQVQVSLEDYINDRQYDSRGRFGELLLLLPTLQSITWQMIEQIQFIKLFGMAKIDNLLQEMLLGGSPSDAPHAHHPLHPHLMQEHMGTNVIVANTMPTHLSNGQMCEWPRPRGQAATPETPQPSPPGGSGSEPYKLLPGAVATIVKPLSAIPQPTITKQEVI
Chain of Oxysterols receptor LXR-alpha (Homo sapiens) (Q13133 whole entry, looked up, the tested form may be a part): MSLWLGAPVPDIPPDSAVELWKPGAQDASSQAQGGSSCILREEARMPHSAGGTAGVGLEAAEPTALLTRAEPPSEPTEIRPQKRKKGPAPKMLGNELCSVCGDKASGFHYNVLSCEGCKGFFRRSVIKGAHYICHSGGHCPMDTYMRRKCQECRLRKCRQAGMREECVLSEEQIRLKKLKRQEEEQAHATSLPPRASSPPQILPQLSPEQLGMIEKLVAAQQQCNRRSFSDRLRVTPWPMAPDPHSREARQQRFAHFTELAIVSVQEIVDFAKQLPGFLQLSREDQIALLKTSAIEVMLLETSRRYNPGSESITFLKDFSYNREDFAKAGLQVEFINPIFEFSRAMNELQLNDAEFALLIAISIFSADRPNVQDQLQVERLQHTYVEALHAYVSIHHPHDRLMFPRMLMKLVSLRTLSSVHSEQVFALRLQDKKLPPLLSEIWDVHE

CC(C)(C)NC(N)=O
not listed: [13] | [14] | [15] | [16] | [17] | [18]
inactive: all other assays above

Clc1sc(Cl)c(Cl)c1Cl
not listed: [7] | [8] | [9] | [15] | [16] | [17] | [18]
inactive: all other assays above

CCCCC(CC)COC(=O)/C=C\C(=O)OCC(CC)CCCC (configuration not stated)
not listed: [4] | [8] | [9] | [10] | [16] | [17] | [18]
inactive: all other assays above

CC(C)(C)C(=O)c1ccccc1
inactive: [1] | [2] | [4] | [5] | [16] | [10] | [11]

COc1ccc(OC)c(OC)c1
not listed: [7] | [8] | [13] | [15] | [18]
inactive: all other assays above

O=C(O)COCCN1CCN(C(c2ccccc2)c2ccc(Cl)cc2)CC1 (configuration not stated)
not listed: [7] | [8] | [9] | [12] | [15] | [16] | [18]
inactive: all other assays above

NC(N)=NC(=O)c1nc(Cl)c(N)nc1N
not listed: [3] | [6] | [8] | [13] | [15] | [16] | [17]
inactive: all other assays above

Cc1ccc2ccccc2n1
not listed: [3] | [4] | [7] | [10] | [15] | [16] | [17]
inactive: all other assays above
